PubChem BioAssay (NCATS)
Inconclusive results are not listed. A call without a number means that no potency is given here. Calls of active or inactive are those of the source. Unless noted, the call rests on the fitted dose curve; in most records, active means well fitted inhibition curve with a large enough effect; inconclusive means small, poorly fitted or top-dose-only effect; inactive means no such curve, though single readings can be large or run the other way.

biological target: Muscarinic acetylcholine receptor M1 (Rattus norvegicus) (UniProt P08482); assay: qHTS Assay for Antagonists of Acetylcholine Muscarinic M1 Receptor: Measurement of IP-One Response (AID 944); conditions: CHO-M1 cells, IP-One HTRF, antagonist mode; series mostly up to 46.1 µM; further: nearly all actives have a fitted effect of over 75% in size
Sequence (P08482 whole entry, looked up): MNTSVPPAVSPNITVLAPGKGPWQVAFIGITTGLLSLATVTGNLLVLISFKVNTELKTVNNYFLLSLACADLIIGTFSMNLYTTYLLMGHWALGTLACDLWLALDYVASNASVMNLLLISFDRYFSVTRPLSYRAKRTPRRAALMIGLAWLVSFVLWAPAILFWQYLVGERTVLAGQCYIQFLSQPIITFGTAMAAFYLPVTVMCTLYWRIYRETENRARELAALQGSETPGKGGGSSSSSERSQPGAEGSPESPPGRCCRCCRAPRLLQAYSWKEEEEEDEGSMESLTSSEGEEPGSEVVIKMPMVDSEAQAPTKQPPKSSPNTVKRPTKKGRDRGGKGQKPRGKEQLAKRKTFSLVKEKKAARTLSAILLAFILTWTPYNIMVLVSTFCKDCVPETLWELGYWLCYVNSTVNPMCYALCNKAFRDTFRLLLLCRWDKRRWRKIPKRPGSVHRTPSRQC
Outline: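 Steps: plate transfected CHO-M1 cells overnight; add test compound, 10 min; add carbachol (200 nM, EC80) in stimulation buffer with LiCl; incubate 30 min; add labelled IP1 tracer and anti-IP1 antibody in lysis buffer; read HTRF after 10 min.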

SMILES | Potency
NC(N)=NC(N)=Nc1ccccc1 | inactive
O=C(O)c1ccccc1Nc1ccccc1 | inactive
Nc1ccc(N2C(=O)c3ccccc3C2=O)c(Cl)c1 | inactive
NCCCCN | inactive
CC(C)(CO)Cc1cc(C(C)(C)C)c(O)c(C(C)(C)C)c1 | inactive
COc1ccc2c(c1)c(CC(=O)O)c(C)n2C(=O)c1ccccc1 | inactive
O=C(O)/C=C/c1ccc(O)c(O)c1 | inactive
Cn1c(=O)c2[nH]c(C3CCCC3)nc2n(C)c1=O | inactive
O=c1cc(-c2ccccc2)[nH]c2nc(Cl)ccc12 | inactive
N=C(N)SCCN | inactive
NCCCCN=C(N)N | inactive
COc1ccc2c(c1)c(CC(=O)O)c(C)n2Cc1ccc(Cl)cc1 | inactive
CCCCCCC/C=C\CCCCCCCCC(=O)O | inactive
CC(C)Cn1c(=O)n(C)c(=O)c2[nH]cnc21 | inactive
N[C@@H](Cc1ccc(O)c(I)c1)C(=O)O | inactive
O=C(O)c1cc2cc(F)ccc2[nH]1 | inactive
Cn1cc(C(=O)OCC2CCN(CCNS(C)(=O)=O)CC2)c2ccccc21 | inactive
Cn1ccnc1 | inactive

biological target: Pyruvate kinase (Leishmania mexicana) (UniProt Q27686); assay: qHTS Validation Assay for Inhibitors of Leishmania Mexicana Pyruvate Kinase (AID 945); conditions: purified L. mexicana pyruvate kinase, enzyme activity, E451W mutant enzyme; series mostly up to 57.5 µM
Sequence (Q27686 2-499 E452W): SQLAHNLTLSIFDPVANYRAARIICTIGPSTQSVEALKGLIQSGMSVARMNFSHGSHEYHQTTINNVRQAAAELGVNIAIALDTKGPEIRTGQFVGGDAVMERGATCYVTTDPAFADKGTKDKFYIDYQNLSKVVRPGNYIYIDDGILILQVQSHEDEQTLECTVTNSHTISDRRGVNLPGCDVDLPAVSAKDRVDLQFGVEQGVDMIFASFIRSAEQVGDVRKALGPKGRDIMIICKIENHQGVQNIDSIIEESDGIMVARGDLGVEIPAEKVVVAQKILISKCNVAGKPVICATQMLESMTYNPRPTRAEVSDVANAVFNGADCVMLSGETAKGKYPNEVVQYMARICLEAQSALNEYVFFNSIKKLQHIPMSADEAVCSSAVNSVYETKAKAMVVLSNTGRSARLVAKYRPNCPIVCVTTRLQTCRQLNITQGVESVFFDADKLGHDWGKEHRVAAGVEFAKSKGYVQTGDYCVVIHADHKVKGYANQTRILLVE
Outline: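 Substrate mix (0.5 mM PEP, 0.1 mM ADP, 7 mM MgCl2, 50 mM KCl, pH 7.2 imidazole) received compound by pin tool, then 0.2 nM LmPYK E451W. After 1 h at room temperature, PKLight was added and luminescence measured.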

SMILES | Potency
NC(N)=[N+]1CCc2ccccc2C1 | inactive
COc1cc(/C=C(\C#N)C(=O)c2ccc(O)c(O)c2)cc(I)c1O | inactive
NC(N)=NC(N)=Nc1ccccc1 | inactive
O=C(O)c1ccccc1Nc1ccccc1 | inactive
Nc1ccc(N2C(=O)c3ccccc3C2=O)c(Cl)c1 | inactive
CC(C)NC[C@H](O)COc1ccc(CC(N)=O)cc1 | inactive
NCCCCN | inactive
CC(C)(CO)Cc1cc(C(C)(C)C)c(O)c(C(C)(C)C)c1 | inactive
O=[N+]([O-])c1cccc2c(Br)[nH]nc12 | inactive
COc1ccc2c(c1)c(CC(=O)O)c(C)n2C(=O)c1ccccc1 | inactive
CCCn1c(=O)c2c(ncn2C)n(CCC)c1=O | inactive
O=C(O)/C=C/c1ccc(O)c(O)c1 | inactive
Cn1c(=O)c2[nH]c(C3CCCC3)nc2n(C)c1=O | inactive
O=c1cc(-c2ccccc2)[nH]c2nc(Cl)ccc12 | inactive
N=C(N)SCCN | inactive
NCCCCN=C(N)N | inactive
COc1ccc2c(c1)c(CC(=O)O)c(C)n2Cc1ccc(Cl)cc1 | inactive
O=C(OCCN1CCOCC1)C1(c2ccccc2)CCCCC1 | inactive
CCCCCCC/C=C\CCCCCCCCC(=O)O | inactive
CC(C)Cn1c(=O)n(C)c(=O)c2[nH]cnc21 | inactive
N[C@@H](Cc1ccc(O)c(I)c1)C(=O)O | inactive
O=C(O)c1cc2cc(F)ccc2[nH]1 | inactive
Cn1cc(C(=O)OCC2CCN(CCNS(C)(=O)=O)CC2)c2ccccc21 | inactive
Cn1ccnc1 | inactive

biological target: Pyruvate kinase PKM (Homo sapiens) (UniProt P14618); assay: qHTS Assay for Activators of Human Muscle Pyruvate Kinase (AID 954; active means well fitted curve in the direction sought with a large enough effect, not every such curve was filed as active); conditions: purified human muscle pyruvate kinase, luciferase-coupled luminescence, 1 h; series mostly up to 57.5 µM
Sequence (P14618 whole entry, looked up): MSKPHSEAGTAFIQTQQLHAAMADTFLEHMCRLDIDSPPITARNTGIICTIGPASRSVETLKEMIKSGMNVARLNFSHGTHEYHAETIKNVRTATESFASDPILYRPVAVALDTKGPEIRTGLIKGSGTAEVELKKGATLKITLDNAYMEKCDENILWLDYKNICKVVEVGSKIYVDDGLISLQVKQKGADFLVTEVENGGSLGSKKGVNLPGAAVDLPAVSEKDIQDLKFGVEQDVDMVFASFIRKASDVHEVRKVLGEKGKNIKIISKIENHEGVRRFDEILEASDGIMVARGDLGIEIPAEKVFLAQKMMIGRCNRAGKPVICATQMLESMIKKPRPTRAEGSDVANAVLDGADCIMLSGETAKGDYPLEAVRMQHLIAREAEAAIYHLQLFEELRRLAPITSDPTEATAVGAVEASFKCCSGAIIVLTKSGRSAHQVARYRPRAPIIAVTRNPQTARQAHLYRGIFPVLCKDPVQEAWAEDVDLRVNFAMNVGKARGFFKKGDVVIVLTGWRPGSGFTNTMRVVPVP
Outline: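 Enzyme was run at intermediate activity so both inhibitors and activators could be detected. ATP formed from ADP and PEP by 0.1 nM human PKM2 during a 1 h room-temperature incubation was quantified by coupled luciferase luminescence.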

SMILES | outcome
NC(N)=[N+]1CCc2ccccc2C1 | inactive
COc1cc(/C=C(\C#N)C(=O)c2ccc(O)c(O)c2)cc(I)c1O | inactive
NC(N)=NC(N)=Nc1ccccc1 | inactive
O=C(O)c1ccccc1Nc1ccccc1 | inactive
Nc1ccc(N2C(=O)c3ccccc3C2=O)c(Cl)c1 | inactive
CC(C)NC[C@H](O)COc1ccc(CC(N)=O)cc1 | inactive
NCCCCN | inactive
CC(C)(CO)Cc1cc(C(C)(C)C)c(O)c(C(C)(C)C)c1 | inactive
O=[N+]([O-])c1cccc2c(Br)[nH]nc12 | inactive
COc1ccc2c(c1)c(CC(=O)O)c(C)n2C(=O)c1ccccc1 | inactive
CCCn1c(=O)c2c(ncn2C)n(CCC)c1=O | inactive
O=C(O)/C=C/c1ccc(O)c(O)c1 | inactive
Cn1c(=O)c2[nH]c(C3CCCC3)nc2n(C)c1=O | inactive
O=c1cc(-c2ccccc2)[nH]c2nc(Cl)ccc12 | inactive
N=C(N)SCCN | inactive
NCCCCN=C(N)N | inactive
COc1ccc2c(c1)c(CC(=O)O)c(C)n2Cc1ccc(Cl)cc1 | inactive
O=C(OCCN1CCOCC1)C1(c2ccccc2)CCCCC1 | inactive
CCCCCCC/C=C\CCCCCCCCC(=O)O | inactive
CC(C)Cn1c(=O)n(C)c(=O)c2[nH]cnc21 | inactive
N[C@@H](Cc1ccc(O)c(I)c1)C(=O)O | inactive
O=C(O)c1cc2cc(F)ccc2[nH]1 | inactive
Cn1cc(C(=O)OCC2CCN(CCNS(C)(=O)=O)CC2)c2ccccc21 | inactive
Cn1ccnc1 | inactive
